Pf Dd2 inh: blocks in vitro growth of P. falciparum Dd2 | Potency, µM (series often up to 28.9 µM), most hits filed as inhibitors | AID 1347417 | actives 4.3% (n = 120,000) | P. falciparum Dd2 growth, SYBR Green, 72 h; active = well fitted inhibition curve with a large enough effect; note: nearly all actives have a fitted effect of over 65% in size
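Readout: SYBR Green fluorescence, 485 nm excitation, 535 nm emission, after ~16 h lysis at 37C. Before that, Dd2-infected red cells (2.5% hematocrit) grew 72 h with compound, 29 uM top final concentration.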
Each line names hits and unclear results; the compound was inactive in the other large screens. Many of the other results were omitted from the sample, so hits are more common in it than they were.

O=C(Nc1nnc(C2CC2)s1)C1CC(=O)N(c2n[nH]c3cc(Br)ccc23)C1 (stereo not drawn)	none
Cc1ccc(C2=Nc3ccccc3N(CC(=O)NCc3ccc(Cl)cc3)C(=O)C2)cc1C	none
C#CCOc1ccc(-c2nnc(Nc3ccc(NC(C)=O)cc3)c3ccccc23)cc1	none
CN(CC1(C)CCOCC1)C(=O)c1ccc(Cl)s1	none
O=C(NCc1ccco1)C1CC(c2ccccc2)CN(C(=O)c2ccoc2)C1 (stereo not drawn)	none
CCCCc1cc(C[C@@H]2C[C@H](NC(=O)NCC)C2(C)C)no1	none
CN(Cc1ccccc1)c1ncc2c(n1)CC(C)(C)CC2NC1CCOCC1 (stereo not drawn)	none
Cc1ccc(-n2c(=O)c3cccnc3n2CC(=O)Nc2cc(Cl)ccc2C)cc1	none
CN(C)[C@H]1C[C@@H](Cc2cc(COc3ccccc3)on2)C1(C)C	none
O=C(NCc1cc2n(n1)CCNC2)C1CCCN(c2ccccn2)C1 (stereo not drawn)	none
COCCN1C(=O)c2ccccc2C(C(=O)Nc2cc(Cl)ccc2OC)C12CCCC2 (stereo not drawn)	none
CN1C(=O)C2(Cc3ccccc31)CN(C(=O)c1ccc(Cl)cc1)C2	none
CCN1c2cc(C(=O)Nc3ccc(C)cc3)ccc2C(=O)N2CCCCC21 (stereo not drawn)	none
O=C(Nc1ccc2[nH]ccc2c1)C1=NO[C@@H]2CN(c3ccccc3)C[C@H]12	none
COCc1cc(C[C@@H]2C[C@H](NC3CCN(C(C)=O)CC3)C2(C)C)no1	none
Cc1cc2nc3n(c(=O)c2n1CC(=O)Nc1cccc(C(F)(F)F)c1)CCC3	none
CCc1cc(=O)n(CC(=O)Nc2ccccc2)c(-c2ccccc2)n1	none
COc1ccc(S(=O)(=O)N2CCC3(CC2)CC(OCC2CC2)CCO3)cc1 (stereo not drawn)	Pf Dd2 inh 3.5µM
Cc1ccccc1-c1cc(O)c2c(c1)CN(Cc1ccoc1)CCO2	Pf Dd2 inh 11µM
COc1ccc(C(=O)N2CCC(C(=O)N3CCCCCCNC(=O)CC3)CC2)cn1	none
NCc1cccc(-c2cccc(C(F)(F)F)c2)c1	Pf Dd2 inh 11µM
CCCN1C(=O)c2[nH]nc(-c3ccccc3O)c2C1c1ccc(OCc2ccccc2)c(OCC)c1 (stereo not drawn)	Pf Dd2 inh 11µM
Cc1ccc(NC(=O)c2ccc3c(c2)N(S(C)(=O)=O)CC3)c(C)c1	none
Cn1c(CNC(=O)CC[C@H]2NC(=O)c3ccccc3NC2=O)nc2ccccc21	none
C=CCC1(C(=O)O)CCCN(Cc2ccc(OC)c(COC)c2)C1 (stereo not drawn)	none
CCCCc1nc2cc(C(=O)NCCNc3nc(C)cc(=O)[nH]3)ccc2o1	none
c1cc(-c2nc(CC3CCCNC3)no2)ccn1 (stereo not drawn)	none
CCOc1ccc(CCNC(=O)Cn2ccn3nc(-c4ccccc4)c(CO)c3c2=O)cc1OCC	none
COC(=O)C1=C(C)N=C2SC=C(CC(=O)NCc3ccccc3)N2C1c1ccccc1F (stereo not drawn)	none
CCOc1ccc(-c2cccc(NS(=O)(=O)c3ccc(C)s3)c2)nn1	none
CN(C)C[C@H]1O[C@H](Cc2cc(-c3ccc(F)cc3)on2)CC[C@@H]1O	none
CN(C)CCN1CCCN(C(=O)CCc2ccccc2)c2ccccc21	Pf Dd2 inh 7.1µM
COc1ccc(CN2CCc3nn(CC4CC4)c(=O)n3CC2)c(Cl)c1OC	none
O=C1NC(=NC2CCCCC2)C2(CCCN(Cc3ccc(F)cc3)C2)N1c1cc(F)cc(F)c1 (stereo not drawn)	Pf Dd2 inh 7.9µM
CCC(=O)N(C1CCOCC1)C1CCN(S(=O)(=O)c2ccc3c(c2)CCCC3)CC1	none
CCC1(O)CCC12CCN(C(=O)CC(C)C)CC2 (stereo not drawn)	none
CC(C)Cn1nc(C(=O)O)c2c1CCN(C(=O)CC(C)c1ccccc1)C2 (stereo not drawn)	none
Cc1ccc(S(=O)(=O)N2CCc3c(C(=O)NCc4ccccn4)cccc32)cc1	none
CCC(C(=O)NCc1cc2c(cc1OC)CCC2)n1cccn1 (stereo not drawn)	none
CCN(CC)C(=O)c1c(NC(=O)c2cccc(C)c2)sc2c1CCC(C)C2 (stereo not drawn)	none
COc1ccc(NC(=O)C2(C)CCCc3cnc(Nc4cccnc4)nc32)cc1 (stereo not drawn)	none
CCOc1ccc(CCCNC(=O)c2c(C)cc(C)n(C)c2=O)cc1OCC	none
N#Cc1ccc(N2CCCn3nc(CCC(=O)N4CCCC4)cc3C2)nc1	none
COCC(=O)NC[C@H]1OC[C@@H](NCc2ccccc2F)[C@@H]1O	none
O=C(c1ccc(N2CC3CC(C2)[C@H]2CCCC(=O)N2C3)nc1)N1CCN(c2ccccc2)CC1 (stereo partly drawn)	none
Cc1cc(C)n(-c2nc3ccccc3nc2Nc2ccc(C(C)C)cc2)n1	none
CCOc1ccccc1CN1CCCN(Cc2ccncc2)C(c2ccccc2)CC(=O)NCC1 (stereo not drawn)	Pf Dd2 inh 1.3µM
CC(=O)Nc1ccc(S(=O)(=O)N[C@H]2CO[C@H]3[C@@H]2OC[C@H]3OC(=O)Nc2cccc3ccccc23)cc1	none
Cc1noc(C)c1S(=O)(=O)N1CCCC(Cc2nncn2CC2CC2)C1 (stereo not drawn)	none
CCn1c2ccccc2c2cc(NC(=O)COc3cccc(C)c3)ccc21	none
CN(CC1CCOC1)C(=O)c1cccc(Cl)c1 (stereo not drawn)	none
O=C(COc1ccccc1)NCC(c1ccc(Cl)cc1)N1CCOCC1 (stereo not drawn)	none
Cc1cccc(-c2noc(-c3nc(C)no3)n2)c1	none
COc1ccc(Nc2nccc3c(=O)cc(N4CCOCC4)oc23)cn1	none
COCCOc1cc(C)c2c(c1C)C[C@H]([C@H](C)C(=O)Nc1ccccn1)CC2	Pf Dd2 inh 13µM
O=C(NCc1ccccc1)c1ccccc1OC1CN(Cc2ccsc2)C1	Pf Dd2 inh 4µM
O=C(Nc1cccc(Cl)c1)c1cnc2c(c1)N([S+](=O)([O-])c1cccnc1)CCC2	Pf Dd2 inh 11.2µM
O=C(NCCc1ccccc1)c1cnn(-c2ccc(F)cc2)c1-n1cccc1	none
Cc1cccc(N(C)c2ccc3nnc(-c4cc(C(=O)N(C)C)ccn4)n3n2)c1	none
COc1ccccc1-c1nnc([C@H]2CCN(Cc3ccc(F)cc3)C2)o1	none
CCNC(=O)CCc1cc2ccc(C)cc2[nH]c1=O	none
CC(=O)NC1(C)CCN(Cc2cnc(-c3cccc(F)c3)s2)CC1	none
COc1ccc(C(=O)N[C@H]2CO[C@H]3[C@@H]2OC[C@@H]3Nc2nccc(C(C)(C)C)n2)cc1	none
COc1ccc(-n2nc(C3CCN(C(=O)c4ccccc4)CC3)[nH]c2=O)cc1	none
COc1ccccc1-c1[nH]nc2ncc(-c3ccc(C)cc3)nc12	none
O=C(Nc1nc2n(n1)C(c1ccc(F)cc1)C=C(c1ccc(Cl)cc1)N2)c1ccco1 (stereo not drawn)	Pf Dd2 inh 8.91µM
COc1ccc(-c2nn(C)c3sc(C(=O)NCCN(C)C)cc23)cc1OC	none
Cc1ccc(C)c(CN2CCC(CNC(=O)Nc3ccc(Br)cc3F)CC2)c1	Pf Dd2 inh 8.9µM
O=C(NCc1ccc(N2CCCCC2)cc1)c1cnc(-c2ccccc2)nc1-c1ccncc1	none
C=CCNC(=O)CC1CCCN(c2cnn(CC)c(=O)c2)C1 (stereo not drawn)	none
c1ccc(Oc2cc3c(cn2)NCCN(CC2CCOCC2)C3)cc1	none
Cc1cc2nc3n(c(=O)c2n1CC(=O)N1CCN(c2ccccc2F)CC1)CCCCC3	none
Nc1c(C(=O)c2ccc(F)cc2)sc(Nc2ccccc2F)c1S(=O)(=O)c1ccc(Br)cc1	Pf Dd2 inh 11µM

Screening data (PubChem)
